PubChem BioAssay AID1493 (National Center for Advancing Translational Sciences (NCATS), 2009)
Where “and” joins values, the source holds several entries; their conditions need not be identical. Equal entries are not always repeated. Inconclusive results are not listed. Calls of active or inactive are those of the source.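 How the source made its calls: active means compound pushes the radio-tagged natural neuropeptide S off its receptor in a binding test; inconclusive means any compound that did not displace the tagged ligand; inactive means never assigned.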

These compounds were tested against Neuropeptide S receptor (Homo sapiens) (UniProt Q6W5P4) (assay: Confirmation Concentration-Response Assay for Antagonists of the Neuropeptide S Receptor: Radioligand Displacement). Settings: CHO-hNPSR cells, [125I]Y10-NPS displacement, 1.5 h.
Chain of Neuropeptide S receptor (Homo sapiens) (Q6W5P4 whole entry, looked up): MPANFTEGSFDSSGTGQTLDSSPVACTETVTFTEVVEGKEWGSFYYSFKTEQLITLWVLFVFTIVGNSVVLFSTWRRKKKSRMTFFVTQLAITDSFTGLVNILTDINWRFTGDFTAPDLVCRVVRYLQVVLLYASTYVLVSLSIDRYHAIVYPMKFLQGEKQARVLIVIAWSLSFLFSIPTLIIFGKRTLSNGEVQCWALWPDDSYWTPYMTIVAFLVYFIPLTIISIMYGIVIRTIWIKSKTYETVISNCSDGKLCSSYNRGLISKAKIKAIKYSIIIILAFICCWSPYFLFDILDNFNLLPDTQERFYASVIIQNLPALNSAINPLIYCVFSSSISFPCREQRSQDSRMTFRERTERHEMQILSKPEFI
Text: NIH Chemical Genomics Center [NCGC] NIH Molecular Libraries Probe Production centers Network [MLPCN] MLPCN Grant: X01-DA026210-01 Assay Submitter (PI): Heilig, Markus Alexander NCGC Assay Overview: Neuropeptide S receptor (NPSR), previously known as GPR154, is a recently de-orphanized G protein coupled receptor. Its endogenous ligand is the 20 amino acids peptide Neuropeptide S (NPS). […] NPS and its receptor are found in various tissues. Specifically they are highly expressed in brain areas that have been implicated in modulation of arousal, stress and anxiety. Central administration of NPS in mice produces an unusual profile of activity by inducing wakefulness and arousal, while at the same time suppressing anxiety. Therefore, NPSR may represent a novel drug target for the treatment of sleep and anxiety disorders. As one method of confirming the specific activity of compounds active in the primary screen (AID 1461), we developed an assay to measure the displacement of radio-labeled native ligand, NPS, from its receptor in vitro.
The assay was carried out as described (Xu et al. (2004) Neuron, 43: 487-497) with minor modification. Y10-NPS labeled with 125I was bought from NEN Perkin Elmer (Boston, MA). CHO cells stably expressing human NPSR were seeded into 24-well plates and cultured until reaching 90-95% confluency. Cells were washed with 1ml PBS once and then incubated with radioligand with or without compounds or in DMEM medium containing 0.1% bovine serum albumin at 20C for 1.5 hr. Increasing concentrations of compounds or unlabeled human NPS were used to compete with 0.15 nM [125I] Y10-NPS. Nonspecific binding was determined in the presence of 1 uM unlabeled human NPS. Cells were washed twice with cold PBS and lysed with 1 N NaOH. Bound radioactivity was counted in a liquid scintillation counter.

Potency, active:
COc1cccc(C2c3c(ncn(-c4ccccc4)c3=N)Oc3ccc4ccccc4c32)c1 (stereo not drawn) 266 nM
COc1cccc(C2c3c(ncn(CCN4CCOCC4)c3=N)Oc3ccc4ccccc4c32)c1 (stereo not drawn) 439 nM
COc1ccc(C2c3c(ncn(CCN4CCOCC4)c3=N)Oc3ccc4ccccc4c32)cc1OC (stereo not drawn) 256 nM and 190 nM
CCOC(=O)CC(=O)Nc1ncnc2c1C(c1ccccc1)c1c(ccc3ccccc13)O2 (stereo not drawn) 616 nM
N#CC1=C(NC=NCc2ccccc2)Oc2ccc3ccccc3c2C1c1ccccc1 (stereo not drawn) 321 nM
O=C1OC(c2ccccc2)(c2ccccc2)N2CCN(C(=O)NCc3ccc(F)cc3)CC12 (stereo not drawn) 5.62 nM
N=c1c2c(ccn1-c1ccccc1)Oc1ccc3ccccc3c1C2c1ccccc1 (stereo not drawn) 367 nM
CCOC(=O)C1CCCN(c2ncnc3c2oc2ccccc23)C1 (stereo not drawn) 26400 nM
